PubChem BioAssay (Tox21)
Inconclusive results are not listed. Activity calls are given as the source filed them. Unless noted, calls come from the whole dose curve; as a rule, active = well fitted curve in the direction sought with a large enough effect in the repeat runs; inconclusive = weak or mixed curves; inactive = no such curve, though single readings can be large; an effect the other way counts as inactive or inconclusive.

Assays:
[1] = qHTS assay to identify small molecule antagonists of the glucocorticoid receptor (GR) signaling pathway - cell viability counter screen (AID 720693); note: nearly all actives have a fitted effect of over 55% in size; note: potency is the fitted concentration of half-maximal effect
[2] = qHTS assay for identifying genotoxic compounds that show differential cytotoxicity against isogenic chicken DT40 cell lines with known DNA damage response pathways - wild type cell line (AID 743012); note: nearly all actives have a fitted effect of over 60% in size; note: potency is the fitted concentration of half-maximal effect
In short: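 Wild-type DT40 cells (300/well) exposed to compounds for 40 hours at 37 C/5% CO2. Viability read by CellTiter-Glo luminescence after 30 min at room temperature.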

[3] = qHTS assay for identifying genotoxic compounds that show differential cytotoxicity against isogenic chicken DT40 cell lines with known DNA damage response pathways - Rev3 mutant cell line (AID 743014); note: nearly all actives have a fitted effect of over 55% in size; note: potency is the fitted concentration of half-maximal effect
[4] = qHTS assay for identifying genotoxic compounds that show differential cytotoxicity against isogenic chicken DT40 cell lines with known DNA damage response pathways - Rad54/Ku70 mutant cell line (AID 743015); note: nearly all actives have a fitted effect of over 60% in size; note: potency is the fitted concentration of half-maximal effect
[5] = qHTS assay to identify small molecule antagonists of the androgen receptor (AR) signaling pathway - cell viability counter screen (AID 743033; note: nearly all actives have a fitted effect of over 45% in size; note: potency is the fitted concentration of half-maximal effect)
[6] = target: Androgen receptor (Homo sapiens) (UniProt P10275); experiment: qHTS assay to identify small molecule agonists of the androgen receptor (AR) signaling pathway using the MDA cell line (AID 743040; note: nearly all actives have a fitted effect of over 20% in size)
In short: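 MDA-kb2 breast carcinoma cells stably carrying an MMTV-driven luciferase reporter (AR- and GR-responsive) were seeded and held 5 h at 37C, 0% CO2, then exposed to compounds in DMSO for 16 h. Luminescence was read 30 min after ONE-Glo addition.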

[7] = qHTS assay to identify small molecule antagonists of the androgen receptor (AR) signaling pathway using the MDA cell line - cell viability counter screen (AID 743041; note: nearly all actives have a fitted effect of over 45% in size; note: potency is the fitted concentration of half-maximal effect)
In short: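 MDA-kb2 AR-luc human breast carcinoma cells (MMTV-luciferase, AR/GR responsive) were treated with compounds plus R1881 agonist for 16 h at 37 °C. Viability was read as CellTiter-Fluor fluorescence in the same wells as the reporter assay.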

[8] = target: Androgen receptor (Homo sapiens) (UniProt P10275); experiment: qHTS assay to identify small molecule antagonists of the androgen receptor (AR) signaling pathway using the MDA cell line (AID 743042; note: potency is the fitted concentration of half-maximal effect; nearly all actives have a fitted effect of over 55% in size)
In short: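 MDA-kb2 cells (human breast carcinoma, stably carrying an MMTV-luciferase reporter responsive to AR and GR) were plated at 3,000 cells/well and preincubated 5 hr at 37C, then given compound plus R1881 agonist for 16 h. ONE-Glo luminescence was read.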

[9] = qHTS assay to identify small molecule antagonists of the thyroid receptor (TR) signaling pathway - cell viability counter screen (AID 743064); note: nearly all actives have a fitted effect of over 50% in size; note: potency is the fitted concentration of half-maximal effect
In short: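 Fluorescence from CellTiter-Fluor, added after 23.5 h exposure at 37 °C, reported viability of GH3.TRE-Luc cells co-treated with compound and 1 nM T3. Measured in the same wells as the luciferase TR readout.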

[10] = qHTS assay to identify small molecule antagonists of the thyroid receptor (TR) signaling pathway (AID 743065); note: nearly all actives have a fitted effect of over 55% in size; note: potency is the fitted concentration of half-maximal effect
In short: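 GH3.TRE-Luc rat pituitary cells carrying two TR response elements driving luciferase were plated for 4 h, given compound plus 1 nM T3 (final), and incubated 23.5 h at 37 C. ONE-Glo luminescence measured reporter inhibition; CellTiter-Fluor fluorescence tracked cytotoxicity.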

[11] = tested on: thyroid hormone receptor (rat, GH3 cells); experiment: qHTS assay to identify small molecule agonists of the thyroid receptor (TR) signaling pathway (AID 743066; calls by dose curve; note: potency is the fitted concentration of half-maximal effect)
[12] = qHTS assay to identify small molecule antagonists of the estrogen receptor alpha (ER-alpha) signaling pathway - cell viability counter screen (AID 743074; calls by dose curve; note: nearly all actives have a fitted effect of over 45% in size; note: potency is the fitted concentration of half-maximal effect)
[13] = qHTS assay to identify small molecule antagonists of the estrogen receptor alpha (ER-alpha) signaling pathway using the BG1 cell line - cell viability counter screen (AID 743081);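 note: compound given together with 17beta-estradiol as the ER stimulus; nearly all actives have a fitted effect of over 45% in size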; note: potency is the fitted concentration of half-maximal effect
[14] = target: Aromatase (Homo sapiens) (UniProt P11511); experiment: qHTS assay to identify aromatase inhibitors (AID 743083); note: nearly all actives have a fitted effect of over 55% in size; note: potency is the fitted concentration of half-maximal effect
[15] = target: Estrogen receptor (Homo sapiens) (UniProt P03372); experiment: qHTS assay to identify small molecule antagonists of the estrogen receptor alpha (ER-alpha) signaling pathway (AID 743069; active = well fitted curve in the direction sought with a large enough effect in the signal ratio in the repeat runs, not every such curve was filed as active; the % refers to the signal ratio)
In short: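 HEK293 cells stably carrying an ER-alpha-UAS-bla beta-lactamase reporter were pre-cultured overnight in 2% charcoal-stripped FBS medium. Test compounds in DMSO were added together with 17beta-estradiol for 18 hr at 37C. Read-out was fluorescence after 2 hr with LiveBLAzer B/G FRET substrate at room temperature.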

[16] = target: Estrogen receptor (Homo sapiens) (UniProt P03372); experiment: qHTS assay to identify small molecule agonists of the estrogen receptor alpha (ER-alpha) signaling pathway (AID 743075; calls by dose curve)
[17] = target: Estrogen receptor (Homo sapiens) (UniProt P03372); experiment: qHTS assay to identify small molecule agonists of the estrogen receptor alpha (ER-alpha) signaling pathway using the BG1 cell line (AID 743079); conditions: BG1Luc4E2 cells, ERE-luciferase agonist, 22 h; activation: at 70.3 µM (top of the series); note: nearly all actives have a fitted effect of over 20% in size
[18] = target: Androgen receptor (Homo sapiens) (UniProt P10275); experiment: qHTS assay to identify small molecule antagonists of the androgen receptor (AR) signaling pathway (AID 743035; active = well fitted inhibition curve with a large enough effect in the signal ratio in the repeat runs, not every such curve was filed as active; the % refers to the signal ratio; note: potency is the fitted concentration of half-maximal effect)
In short: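 HEK293 cells stably carrying UAS-beta-lactamase reporter, 2,000/well, given compounds plus R1881 agonist and incubated 16 h at 37C. LiveBLAzer B/G FRET substrate then added for 2 h at room temperature before fluorescence reading.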

[19] = qHTS assay to identify small molecule antagonists of the estrogen receptor alpha (ER-alpha) signaling pathway using the BG1 cell line (AID 743080; calls by dose curve;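 note: BG1 cells stimulated with 17beta-estradiol alongside compound; nearly all actives have a fitted effect of over 25% in size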)
In short: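 Luminescence from a 4×ERE-luciferase reporter in BG1-Luc-4E2 cells served as read-out. Cells, pre-cultured 5 days in stripped-serum phenol-red-free medium, were exposed to compound with 17beta-estradiol co-stimulation for 21.5 h at 37 C.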

Measured: Potency

Sequence of Androgen receptor (Homo sapiens) (P10275 whole entry, looked up): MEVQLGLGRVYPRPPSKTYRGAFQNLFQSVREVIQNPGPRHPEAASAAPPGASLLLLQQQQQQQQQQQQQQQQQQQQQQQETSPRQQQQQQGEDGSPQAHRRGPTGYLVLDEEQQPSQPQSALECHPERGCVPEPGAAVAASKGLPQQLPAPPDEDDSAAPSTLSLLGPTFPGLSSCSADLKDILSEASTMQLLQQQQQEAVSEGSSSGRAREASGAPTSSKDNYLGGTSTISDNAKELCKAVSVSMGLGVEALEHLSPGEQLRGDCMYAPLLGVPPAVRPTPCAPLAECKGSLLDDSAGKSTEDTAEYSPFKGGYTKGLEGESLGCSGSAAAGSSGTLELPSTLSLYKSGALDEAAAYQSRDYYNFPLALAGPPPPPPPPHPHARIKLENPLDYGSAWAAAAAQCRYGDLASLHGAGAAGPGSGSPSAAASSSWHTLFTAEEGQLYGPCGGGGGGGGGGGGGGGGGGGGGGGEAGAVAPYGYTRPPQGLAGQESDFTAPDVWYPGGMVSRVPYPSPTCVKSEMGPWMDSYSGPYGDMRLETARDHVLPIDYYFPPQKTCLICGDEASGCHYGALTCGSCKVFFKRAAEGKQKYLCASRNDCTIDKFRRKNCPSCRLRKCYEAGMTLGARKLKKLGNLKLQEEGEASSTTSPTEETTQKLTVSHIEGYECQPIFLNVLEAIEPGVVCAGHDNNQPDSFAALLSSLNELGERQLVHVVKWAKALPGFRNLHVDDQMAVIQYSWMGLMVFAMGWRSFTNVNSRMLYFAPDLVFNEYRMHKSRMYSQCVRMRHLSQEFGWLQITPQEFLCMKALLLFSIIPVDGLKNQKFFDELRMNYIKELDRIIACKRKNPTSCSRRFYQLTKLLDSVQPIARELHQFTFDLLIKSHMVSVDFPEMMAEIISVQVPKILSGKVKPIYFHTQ
Sequence of Estrogen receptor (Homo sapiens) (P03372 whole entry, looked up): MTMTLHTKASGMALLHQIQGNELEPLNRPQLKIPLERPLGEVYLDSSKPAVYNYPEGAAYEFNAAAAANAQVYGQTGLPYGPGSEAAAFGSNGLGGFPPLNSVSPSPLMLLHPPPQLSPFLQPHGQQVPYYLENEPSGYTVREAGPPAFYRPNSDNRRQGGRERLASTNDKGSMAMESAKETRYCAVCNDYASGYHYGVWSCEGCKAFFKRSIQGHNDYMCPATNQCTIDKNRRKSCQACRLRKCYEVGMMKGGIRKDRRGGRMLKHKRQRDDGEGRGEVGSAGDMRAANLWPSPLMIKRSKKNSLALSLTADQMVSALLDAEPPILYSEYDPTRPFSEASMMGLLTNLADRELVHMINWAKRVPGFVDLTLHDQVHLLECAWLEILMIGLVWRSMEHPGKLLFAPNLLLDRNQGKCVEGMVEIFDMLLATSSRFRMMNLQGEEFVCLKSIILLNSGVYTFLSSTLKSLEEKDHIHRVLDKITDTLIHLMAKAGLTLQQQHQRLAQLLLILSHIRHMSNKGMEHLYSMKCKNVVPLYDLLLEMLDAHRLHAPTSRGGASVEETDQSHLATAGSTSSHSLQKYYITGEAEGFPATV
Sequence of Aromatase (Homo sapiens) (P11511 whole entry, looked up): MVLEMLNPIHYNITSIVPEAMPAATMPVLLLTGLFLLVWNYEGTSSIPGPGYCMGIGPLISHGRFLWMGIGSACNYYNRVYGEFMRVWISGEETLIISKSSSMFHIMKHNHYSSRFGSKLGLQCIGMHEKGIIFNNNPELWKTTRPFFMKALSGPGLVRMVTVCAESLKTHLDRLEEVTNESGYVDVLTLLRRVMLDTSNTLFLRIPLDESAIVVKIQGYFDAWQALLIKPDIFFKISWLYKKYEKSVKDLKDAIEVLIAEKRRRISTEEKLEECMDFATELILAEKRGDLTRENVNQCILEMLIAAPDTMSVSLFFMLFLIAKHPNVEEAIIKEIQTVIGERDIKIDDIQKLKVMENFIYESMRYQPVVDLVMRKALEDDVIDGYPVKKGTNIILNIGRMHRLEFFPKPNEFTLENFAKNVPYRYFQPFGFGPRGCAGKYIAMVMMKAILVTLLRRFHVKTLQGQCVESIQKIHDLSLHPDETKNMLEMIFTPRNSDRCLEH

C=CC(=O)[O][Sn]([CH2]CCC)([CH2]CCC)[CH2]CCC
active: [1] 1550 nM | [2] 864 nM | [3] 864 nM | [4] 686 nM | [5] 1230 nM | [7] 2170 nM | [8] 1720 nM | [9] 969 nM | [10] 611 nM | [11] 193 nM | [12] 1100 nM | [13] 5450 nM | [14] 5450 nM
inactive: [6]

ClSC(Cl)(Cl)Cl
not listed: [6] | [8] | [18] | [19]
inactive: all other assays above

N#Cc1sc2c(=O)c3ccccc3c(=O)c=2sc1C#N
inactive: [11]
active: [1] 490 nM | [2] 1370 nM | [3] 433 nM | [4] 770 nM | [5] 13800 nM | [18] 9770 nM | [7] 1370 nM | [8] 306 nM | [9] 24300 nM | [10] 24300 nM | [12] 54900 nM | [13] 27300 nM | [14] 2170 nM

CSC(C)(C)/C=N/O
not listed: [6] | [8] | [17] | [18]
inactive: all other assays above
